The list is not random: actives were taken first. Their share in the collection is about 2.8%.
SENP6 block – SENP6 protease inhibitors, primary screen, biochemical, luminescence, uHTS; Recombinant SENP6 catalytic domain, aminoluciferin luminescence; 330,000 tested, 1.8% active; inhibition, % at 10 µM;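 active means inhibition above about 50% at the single tested dose, limit read from the data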;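 further: plate controls were DMSO wells with enzyme for no effect and DMSO wells lacking enzyme for full effect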
HSP90 inh – HSP90 inhibitors, primary screen, cell lysate, luminescence; inhibition, % at 5.6 µM; Heat shock protein HSP 90 (rabbit reticulocyte lysate; luciferase refolding); 290,000 tested, 0.91% active; Rabbit reticulocyte lysate, luciferase refolding luminescence, 3 h;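 active means inhibition above the screen-wide mean plus 3 SD, computed separately per campaign, cut at about 16% in these data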;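 further: 0% = DMSO wells and 100% = 60 µM geldanamycin wells; inhibitors lower the luminescence because luciferase stays unfolded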
SENP8 block-1 – human SENP8 protease inhibitors, primary screen, biochemical, fluorescence, Nedd8 protein substrate, uHTS; Sentrin-specific protease 8 (Homo sapiens), Q96LD8; recombinant SENP8; inhibition, % at 20 µM; 360,000 tested, 0.64% active; in the data active means inhibition mostly above about 40%, no sharp cut-off; inactive means mostly below about 27%
SENP7 block – SENP7 protease inhibitors, primary screen, biochemical, luminescence, uHTS. Sentrin-specific protease 7 (Homo sapiens), Q9BQF6. inhibition, % at 5 µM. recombinant SENP7, Z-RLRGG-aminoluciferin luminescence, 40 min. 330,000 tested, 1.5% active;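 active means inhibition above about 50% at the single test dose, limit read from the data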;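 further: plate controls were DMSO with enzyme for no effect and no enzyme buffer wells for full effect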
SENP8 block-2 – SENP8 protease inhibitors, primary screen, biochemical, luminescence. purified SENP8, Z-RLRGG-aminoluciferin cleavage. AID 2540, 2010. Sentrin-specific protease 8 (Homo sapiens), Q96LD8. inhibition, % at 10 µM. 330,000 tested, 1.2% active; in the data active means inhibition above about 50%
HSP90 inh confirm – HSP90 inhibitors, confirmation, cell lysate, luminescence | shares compounds with HSP90 inh | rabbit reticulocyte lysate, luciferase refolding luminescence, 3 h | inhibition, % at 5.9 µM | 2,300 tested, 64% active | AID 1846, 2009; in the data active means inhibition above about 18%;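 further: 0% = vehicle wells and 100% = reference inhibitor wells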
luciferase ctr – firefly luciferase inhibitors, HSP90 counter-screen, confirmation, artefact control for HSP90 inhibitor project, biochemical, luminescence, triplicate; 2,300 tested, 48% active; purified native firefly luciferase; inhibition, % at 5.9 µM; AID 1847, 2009; shares compounds with HSP90 inh;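 active means inhibition above the mean inhibition of all tested sample wells plus 3 SD, cut at about 10% in these data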;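 further: 0% = DMSO with luciferase and 100% = wells lacking luciferase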
Target sequence (P08659 whole entry, looked up): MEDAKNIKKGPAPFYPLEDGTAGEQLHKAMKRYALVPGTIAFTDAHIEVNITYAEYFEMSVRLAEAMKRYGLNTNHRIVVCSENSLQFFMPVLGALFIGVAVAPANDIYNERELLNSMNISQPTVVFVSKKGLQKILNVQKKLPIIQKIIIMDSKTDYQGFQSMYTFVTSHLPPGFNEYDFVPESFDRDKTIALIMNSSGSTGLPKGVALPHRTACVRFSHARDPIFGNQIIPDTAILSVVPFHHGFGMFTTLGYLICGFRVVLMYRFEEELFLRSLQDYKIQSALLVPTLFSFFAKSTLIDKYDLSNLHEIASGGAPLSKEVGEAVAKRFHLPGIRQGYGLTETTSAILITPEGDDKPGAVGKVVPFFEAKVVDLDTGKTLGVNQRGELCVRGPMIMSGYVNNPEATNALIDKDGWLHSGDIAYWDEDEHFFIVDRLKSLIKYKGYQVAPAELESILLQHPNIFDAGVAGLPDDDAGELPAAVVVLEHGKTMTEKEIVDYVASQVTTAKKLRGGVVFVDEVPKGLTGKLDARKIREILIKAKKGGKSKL
SENP8 conf – SENP8 protease inhibitors, retest, confirmation, biochemical, luminescence, single concentration | inhibition, % at 12.5 µM | Recombinant SENP8, Z-RLRGG-aminoluciferin luminescence, 60 min | 6,200 tested, 40% active | AID 488912, 2010 | shares compounds with SENP7 block;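 active means mean inhibition across replicates above about 50%, limit read from the data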
SENP6 conf – SENP6 protease inhibitors, confirmation, biochemical, luminescence, single concentration; shares compounds with SENP7 block; AID 488915, 2010; inhibition, % at 12.5 µM; 6,200 tested, 58% active; recombinant SENP6, Z-RLRGG-aminoluciferin luminescence
SENP7 confirm – SENP7 protease inhibitors, retest, confirmation, biochemical, luminescence, single concentration; shares compounds with SENP7 block; inhibition, % at 12.5 µM; recombinant SENP7, Z-RLRGG-aminoluciferin luminescence, 40 min; AID 488917, 2010; 6,200 tested, 69% active
Casp3 select – caspase-3 protease inhibitors, confirmation, selectivity assay for SENP inhibitor project, biochemical, single concentration; AID 488918, 2010; 6,200 tested, 60% active; shares compounds with SENP7 block; purified caspase-3, Z-DEVD-aminoluciferin luminescence, 60 min; inhibition, % at 12.5 µM;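 active means mean inhibition above about 50%, limit read from the data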;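 further: plate controls were enzyme with DMSO for no effect and wells without caspase-3 for full effect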
Target sequence (P42574 28-227 limits assumed): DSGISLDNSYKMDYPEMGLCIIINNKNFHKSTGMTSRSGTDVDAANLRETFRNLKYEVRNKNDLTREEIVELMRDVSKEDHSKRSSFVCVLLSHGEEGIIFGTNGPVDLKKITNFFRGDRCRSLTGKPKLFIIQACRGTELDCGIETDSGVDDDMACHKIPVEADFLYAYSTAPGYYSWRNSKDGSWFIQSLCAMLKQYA
SENP luc ctr – interferes with luciferase luminescence in SENP counter-screen; shares compounds with SENP7 block; 6,200 tested, 39% active; inhibition, % at 12.5 µM; Pre-incubated SENP8/Z-RLRGG-aminoluciferin, luciferase luminescence interference;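 active means mean inhibition above about 50% when retested at one dose, limit read from the data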;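 further: plate controls were DMSO wells with completed reaction for no effect and substrate without enzyme for full effect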
Active calls of the source: *; · = no result given.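 How the source made its calls, unless noted: active means mean inhibition above about 50% in the one-dose retest (limit read from the data); inactive means the rest.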

SMILES | SENP6 block | HSP90 inh | SENP8 block-1 | SENP7 block | SENP8 block-2 | HSP90 inh confirm | luciferase ctr | SENP8 conf | SENP6 conf | SENP7 confirm | Casp3 select | SENP luc ctr
COc1cccc(N=Nc2c(=O)[nH]n3c(=O)c4c([nH]c23)CCC4)c1 | 5.3 | 5.3 | 30.6 | 0.8 | -4.2 | · | · | · | · | · | · | ·
NS(=O)(=O)c1ccc(CCNC(=O)c2ccc(Cl)nc2)cc1 | 0.8 | 4.9 | 10.0 | 6.1 | 6.6 | · | · | · | · | · | · | ·
CCN1C=CC(=C2C(=O)c3ccccc3C2=O)C=C1 | 87.7* | 85.9* | 17.3 | 86.1* | 76.0* | 92.8* | 86.6* | -21.8 | 85.9* | 99.7* | 96.0* | 89.1*
CSc1ccc(NC(=O)Nc2cc(C)ccn2)cc1 | 48.9 | 14.1 | 17.5 | 77.9* | 29.2 | 54.9* | 48.7* | 13.1 | 30.4 | 30.9 | 34.7 | 11.0
Cc1ccc(C(=O)O/N=C(\N)c2ccccn2)c(Cl)c1 | 95.7* | 94.0* | 7.8 | 99.3* | 95.8* | 96.0* | 90.9* | 98.1* | 99.0* | 102.3* | 98.1* | 97.8*
O=C(/C=C/Nc1ccccc1Br)c1ccccn1 | 96.9* | 86.5* | -31.3 | 100.0* | 95.8* | 97.7* | 93.8* | 2.4 | 99.6* | 103.2* | 96.9* | 89.3*
Cc1ccccc1-c1nc(-c2ccccn2)no1 | 97.1* | 46.3* | 12.8 | 100.0* | 96.1* | 85.7* | 81.9* | 98.3* | 99.2* | 101.8* | 97.9* | 97.7*
O=C(O)c1ccc(N=NN2CCCC2)cc1 | -11.9 | 10.4 | 3.3 | 4.7 | 3.2 | · | · | · | · | · | · | ·
CN1C(=O)S/C(=C/c2ccc(OCc3cccc(C(=O)O)c3)cc2)C1=O | 92.4* | 46.5* | -29.8 | 57.4* | 77.6* | 50.2* | -3.3 | 61.7* | 67.4* | 58.3* | 15.6 | 35.0
Cc1ccc(CN2C(=O)C(=O)c3cc(C)ccc32)cc1 | -19.4 | · | -11.6 | -15.2 | -14.4 | · | · | · | · | · | · | ·
O=C(Nc1nc2c(s1)CCCC2)c1ccc2ncsc2c1 | 29.3 | 1.6 | -79.0 | 12.3 | 27.6 | · | · | · | · | · | · | ·
COc1ccccc1/C=C1\SC(=S)N(CCC(=O)Nc2nnc(C)s2)C1=O | -13.1 | -1.9 | 15.3 | -1.6 | 0.1 | · | · | · | · | · | · | ·
CCOc1ccc(OCC(=O)Nc2nccs2)cc1 | 97.1* | 54.0* | 18.0 | 98.0* | 94.9* | 77.3* | 69.8* | 96.8* | 96.8* | 101.9* | 98.1* | 87.7*
CCN(CC)CCNC(=O)Cn1nc(-c2ccc(C)cc2)ccc1=O | -0.2 | 0.4 | -26.0 | -6.4 | -7.9 | · | · | · | · | · | · | ·
CC(NC(=O)C1CCC(CNc2c(N3CCCCC3)c(=O)c2=O)CC1)c1ccccc1 (stereo unspecified) | 2.8 | -3.3 | 16.3 | -2.0 | 5.7 | · | · | · | · | · | · | ·
CCCCn1c(NC(=O)c2ccccc2Cl)c(C#N)c2nc3ccccc3nc21 | 96.0* | 58.7* | -302.5 | 70.2* | 93.9* | 45.7* | 2.2 | 75.8* | 89.7* | 78.2* | 2.3 | 11.8
Cc1c(OCc2ccc(C(=O)O)o2)ccc2c3c(c(=O)oc12)CCC3 | 81.9* | 49.6* | -152.7 | 7.8 | 73.7* | 62.7* | 13.4* | 9.5 | 84.4* | 84.5* | 16.7 | 57.0*
Cc1cccc(C(=O)n2c(=S)nc3cc(C)ccn32)c1 | 74.8* | 17.8* | -20.1 | 81.2* | 57.8* | 57.2* | 46.9* | 63.3* | 71.6* | 86.7* | 45.9 | 30.5
O=C(N/N=C/C(Br)=C/c1ccccc1)c1n[nH]c2c1CCC2 | 1.4 | -2.1 | -3.7 | 0.6 | 11.8 | · | · | · | · | · | · | ·
CCOc1cccc(C(=O)Nc2ccc3c(c2)OCCO3)c1 | 69.1* | 19.4* | 15.0 | 64.6* | 41.8 | 45.4* | 27.1* | 66.2* | 63.1* | 89.2* | 77.0* | 69.0*
CCOc1ccc2nc(N3CCC(C(=O)N4CCN(C5CCCCC5)CC4)CC3)sc2c1 | -14.4 | 0.4 | 17.2 | -9.2 | -3.0 | · | · | · | · | · | · | ·
Cc1ccc(-c2nc(-c3nccc4ccccc34)oc2-c2ccccc2)cc1 | 69.5* | 22.8* | -308.8 | 80.5* | 47.7 | 41.1* | 46.5* | 47.8 | 50.5* | 83.8* | 84.0* | 72.2*
CCCCN1C(C)=CC(=C2C(=O)c3ccccc3C2=O)C=C1C | 60.2* | 17.2* | 21.7 | 5.4 | 46.3 | 43.2* | 30.9* | 61.1* | 60.3* | 80.8* | 84.7* | -1.2
COc1ccc(-c2cc3nc4n(c(=O)c3s2)CCC4)cc1 | 95.4* | 29.8* | -337.0 | 96.1* | 91.3* | 80.2* | 67.7* | 11.6 | 62.3* | 80.7* | 76.0* | 12.1
C=CCOc1c(Br)cc(/C=N/Nc2ccc(C(=O)O)cc2)cc1OCC | 84.5* | 20.2* | -311.6 | 55.0* | 77.2* | 23.8* | 10.3* | 87.7* | 86.8* | 94.2* | 29.2 | 56.0*
NNC(=O)c1ccc(COc2ccc3ccccc3c2)o1 | -2.9 | 3.1 | 1.3 | -9.6 | -1.7 | · | · | · | · | · | · | ·
COc1ccc(N2CCN(S(=O)(=O)c3ccc(OC)c(C(=O)N4CCCCC4)c3)CC2)cc1 | -2.1 | -3.5 | 1.4 | -6.9 | 1.9 | · | · | · | · | · | · | ·
COc1ccc(C(=O)O/N=C(\N)c2ccccc2)c(OC)c1 | 91.8* | 50.8* | 9.2 | 81.5* | 82.0* | 36.7* | 26.3* | 76.0* | 69.3* | 89.4* | 84.7* | 71.6*
Cc1ccc(NC(=O)CSc2nnc(N)s2)c([N+](=O)[O-])c1 | 13.2 | 3.4 | 9.5 | -7.4 | -5.8 | · | · | · | · | · | · | ·
O=C(N/N=C/c1ccc([N+](=O)[O-])cc1)c1cc(C2CC2)[nH]n1 | -2.6 | 1.0 | 8.3 | -11.2 | 2.2 | · | · | · | · | · | · | ·

Screening data as filed in PubChem BioAssay.
